Screening results: PubChem, National Center for Advancing Translational Sciences (NCATS)
DRD3 agonist: agonists of human D3 dopamine receptor. AID 652048. D3R DiscoveRx beta-arrestin cells, luminescence, 90 min. max activation, %. P35462. 410,000 compounds, 0.58% hits; in the data active = max activation above about 30%
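Agonist mode: compounds and dopamine controls were applied to plated cells for 90 min at 37 degrees C after an overnight attachment at 1500 cells/well. Luminescent read-out followed 30 - 60 minutes at room temperature with DiscoveRx detection reagent.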
DRD3 antagonist: blocks the human D3 dopamine receptor; 360,000 compounds, 2.5% hits; max response, negative = inhibition, %; D3R cells, DiscoveRx beta-arrestin luminescence, antagonist mode; stronger effect = lower value; AID 652054; in the data active = max response below about -50%; inconclusive = no clear call, values can overlap the other calls
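Cells expressing the human receptor were seeded at 1500 cells/well, incubated overnight at 37 degrees C in 5% CO2, then exposed to library compounds with dopamine controls for 90 minutes at 37 degrees C before luminescent detection.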
Integrin act MD: activates integrin-mediated alleviation for muscular dystrophy; 350,000 compounds, 0.064% hits; alpha7betagal myoblasts, beta-gal FDG fluorescence, 48 h; Potency, µM (series often up to 38.3 µM), most hits filed as activators; note: nearly all actives have a fitted effect of over 60% in size
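alpha7betagal+/- myoblasts (passage 13, 250/well) treated 48 h at 37C with compounds at 1:260 dilution of DMSO stock. Lysed, then beta-galactosidase activity read as FDG fluorescence (ex 480/em 540) after 30 min, with pre-read for autofluorescence.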
IDH1 R132H inh: blocks human mutant IDH1 R132H enzyme; O75874; IDH1-R132H enzyme, NADPH consumption, diaphorase/resazurin fluorescence; Potency, µM (doses to about 76.6 µM), hits mostly inhibitors; 390,000 compounds, 0.093% hits; AID 602179; note: nearly all actives have a fitted effect of over 65% in size
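IDH1-R132H (0.5 ug/mL dispensed) in pH 7.5 Tris buffer was preincubated 30 min with compound, then given a substrate mix of 0.016 mM NADPH and 2 mM alpha-KG for 80 min at room temperature; remaining NADPH was read by diaphorase/resazurin fluorescence.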
B2AR arrestin: agonists driving beta-arrestin recruitment to human beta2-adrenergic receptor | Potency, µM (titrated, usually from 46.1 µM), actives largely listed as activators | 330,000 compounds, 0.02% hits | P07550 | AID 492947 | beta-arrestin recruitment to beta2AR, cell-based reporter; note: nearly all actives have a fitted effect of over 65% in size
Target sequence (P07550 whole entry, looked up): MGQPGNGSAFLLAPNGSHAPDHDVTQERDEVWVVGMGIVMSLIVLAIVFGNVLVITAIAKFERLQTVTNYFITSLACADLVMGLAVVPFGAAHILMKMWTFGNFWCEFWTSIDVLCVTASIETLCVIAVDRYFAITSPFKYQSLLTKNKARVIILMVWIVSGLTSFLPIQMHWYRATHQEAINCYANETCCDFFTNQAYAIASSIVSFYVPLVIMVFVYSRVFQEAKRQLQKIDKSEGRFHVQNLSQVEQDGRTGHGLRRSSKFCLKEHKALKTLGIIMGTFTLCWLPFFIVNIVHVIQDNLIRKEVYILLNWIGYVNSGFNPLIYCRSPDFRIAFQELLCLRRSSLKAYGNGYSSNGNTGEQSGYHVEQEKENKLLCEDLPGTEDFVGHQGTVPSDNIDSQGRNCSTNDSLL
Each line names hits and unclear results; the compound was inactive in the other large screens; ! = not active in a repeat. Hits are enriched below; roughly 2.9% of the tested compounds scored in any of these assays. Unless noted, calls come from the whole dose curve; as a rule, active = well fitted curve in the direction sought with a large enough effect; inconclusive = small, poorly fitted or top-dose-only effect, or another doubt; inactive = no such curve, though single readings can be large; an effect the other way counts as inactive or inconclusive.

COCCCNC(=O)c1ccc(N2CCOCC2)c(NS(=O)(=O)c2ccc(OC)cc2)c1	DRD3 antagonist -73
COCCCNC(=O)C[C@@H]1C[C@@]2(C(=O)OC)CC(C)(C)CC=C2N(CCc2ccc(OC)c(OC)c2)C1=O	DRD3 antagonist -70.4 (no result: Integrin act MD, IDH1 R132H inh, B2AR arrestin)
CC(C)c1ccc(NC(=S)NC2CCN(Cc3ccccc3)CC2)cc1	DRD3 antagonist inconclusive
COc1ccc(OCC(O)CN2CCCCC2)cc1 (configuration not stated)	none
Cc1ccc(OCC(O)CNC2CCCC2)c(C)c1 (configuration not stated)	none
O=C(C1CC(=O)N(c2ccccc2)C1)N1CCN(c2ccc(F)cc2)CC1 (configuration not stated)	DRD3 antagonist -69
CN1CCC(=O)N(CCSc2ccc(Br)cc2)CC1	DRD3 antagonist -56
O=C(CN(Cc1ccccc1)S(=O)(=O)c1ccc(F)cc1)NCc1cccnc1	none
CC(=NNC(=S)N1CCCCC1)c1cccc(C)n1	DRD3 antagonist -106.8 (no result: B2AR arrestin)
CCCCN1CC(=O)N2[C@H]3c4cc(OC)ccc4OC[C@@H]3[C@H](C(=O)OCC)[C@]2(C)C1=O	none
OCc1ccccn1	none (no result: DRD3 antagonist, Integrin act MD, IDH1 R132H inh, B2AR arrestin)
COc1ccc(OC)c(/C=C/C(=O)N2C(=O)c3cccc(N)c3C2=O)c1	DRD3 antagonist -64.8
C=CCN=c1scc(C)n1/N=C/c1ccc(O)c(O)c1	DRD3 agonist 31.4
CC(=O)N(c1ccc(Cl)cc1)c1c[nH]c2ccccc12	DRD3 antagonist -66.8, Integrin act MD inconclusive
CC(C)Sc1nnc(NC(=O)CCc2ccccc2)s1	none
CCCCCCCCC#Cc1nc(C)ccc1OC	DRD3 agonist 65
COc1cc(C)c(C)cc1S(=O)(=O)N1CCN(Cc2ccc3c(c2)OCO3)CC1	DRD3 antagonist -54.5
Fc1ccc(CNn2cnnc2SCc2ccc(F)cc2)cc1	DRD3 agonist 40.6
COc1cccc(OC)c1OCCNCCO	none
O=C(NCC(c1ccc2c(c1)OCO2)N1CCN(c2ccccc2)CC1)c1ccccc1 (configuration not stated)	none (no result: DRD3 antagonist, Integrin act MD, B2AR arrestin)
CN=c1scc(-c2ccco2)n1/N=C/c1ccc(O)c(O)c1	DRD3 agonist 51.0
O=C(CC(c1ccccc1)c1cc(Br)ccc1O)NCC1(c2ccccc2)CCCC1 (configuration not stated)	DRD3 agonist 30.4 (no result: DRD3 antagonist, Integrin act MD, B2AR arrestin)
COc1ccccc1CNC(=O)c1oc2c(c1C)-c1nn(Cc3ccc(Cl)cc3)cc1CC2	none (no result: DRD3 antagonist, Integrin act MD, B2AR arrestin)
CN(C(=O)c1ccc(NC(=O)Cc2ccc(NC(=O)C3CCN(C(=O)c4ccccc4)CC3)cc2)cc1)C1CC1	DRD3 antagonist -98.6
Cc1ccc(-c2nnc(N3CCCCC3)c3ccccc23)cc1S(=O)(=O)N1CCN(C)CC1	DRD3 antagonist -83.4
COCCCNC(=O)CSc1nc2c(sc(=S)n2-c2cc(Cl)ccc2OC)c(=O)[nH]1	none
Cc1cc2c(OCC(O)CNC3CCCCC3)cccc2[nH]1 (configuration not stated)	DRD3 antagonist -59
CN1CCc2cccc3c2[C@@H]1Cc1ccc(O)c(O)c1-3	DRD3 agonist 44 (no result: Integrin act MD)
COc1ccc(CCNC(=O)c2ccc3c(c2)N(Cc2ccc(Cl)cc2)C(=O)c2ccccc2S3)cc1OC	none (no result: DRD3 antagonist, Integrin act MD, B2AR arrestin)
O=C(c1cccc([N+](=O)[O-])c1)N1CCN(S(=O)(=O)/C=C/c2ccccc2)CC1	none
COC(=O)c1ccc(NC(=O)c2c(-c3ccccc3)c(-c3ccccc3)nn(C)c2=O)cc1	none (no result: DRD3 antagonist, Integrin act MD, B2AR arrestin)
CN(C)c1ccc(NC(=O)CN2CCC(O)(c3ccccc3)CC2)cc1	DRD3 antagonist -79
COc1cc(S(=O)(=O)N2CCC(O)(c3cccc(C(F)(F)F)c3)CC2)ccc1-n1cnnn1	DRD3 antagonist -82
CC(C)n1c(N2CCN(S(=O)(=O)c3cccc([N+](=O)[O-])c3)CC2)nc2ccccc21	none
CC(=O)N1CCc2nc3sc(C(=O)c4ccc(F)cc4)c(N)c3c(C(F)(F)F)c2C1	none (no result: DRD3 antagonist, Integrin act MD, B2AR arrestin)
Cc1cc(C)[n+]2n1C(=O)C(c1ccccc1)=C2[O-]	DRD3 agonist 50!
O=C(COc1ccccc1F)NC1CCN(Cc2ccccc2)CC1	DRD3 antagonist -64.6
O=C(/C=C/Sc1ccc(C(F)(F)F)cn1)c1ccccc1	DRD3 antagonist -68.9
